Our source for the Potency and activity (max response) values is PubChem BioAssay (NCATS).

Molecules are shown by their SMILES. “And” between values parts separate entries of the source, which are not always exact repeats. Identical values can stand only once. Results filed as inconclusive are left out. Unmarked numbers belong to inactive results. The source made the active and inactive calls. Calls follow the shape of the dose curve; as a rule, active = well fitted curve in the direction sought with a large enough effect; inconclusive = small, poorly fitted or top-dose-only effect, or another doubt; inactive = no such curve, though single readings can be large; an effect the other way counts as inactive or inconclusive.

For assay [1], the target named is Cytochrome P450 3A7 (Homo sapiens) (UniProt P24462). Description: Cytochrome P450 family 3 subfamily A member 7 (CYP3A7) small molecule antagonists: luciferase biochemical qHTS assay (AID 1963596). Also: % is scaled to controls: 0 for no effect and ±100 for the full control effect; nearly all actives have a fitted effect of over 40% in size. An outline of the steps:
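Compounds were screened in qHTS format for interference with CYP3A7 turnover of a proluciferin substrate. Reactions ran 1 h at room temperature after NADPH regeneration solution was added, then luciferin product was detected by luminescence.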
(qHTS replaces the single test concentration by a dilution series.)

The nature of assay [2]: Viability qHTS for spleen associated tyrosine kinase inhibitor (SYKi) naive MV4-11 cells (AID 1963823). Also: nearly all actives have a fitted effect of over 40% in size. Also: potency is read from the fitted curve at half-maximal effect. An outline of the steps: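 SYKi-naive MV4-11 AML cells, 500 per well, were exposed to library compounds for 72 hr at 37 C, 5% CO2. Viability was then read by CellTiter-Glo luminescence after 10 min at room temperature.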
Assay [3] is described as follows: Viability qHTS for spleen associated tyrosine kinase inhibitor (SYKi) drug resistant MV4-11 cells (AID 1963824). Also: nearly all actives have a fitted effect of over 35% in size. Also: potency is read from the fitted curve at half-maximal effect. An outline of the steps:
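SYK-inhibitor-resistant MV4-11 AML cells were seeded at 500 per well onto compound and cultured 72 hours (37 °C, 5% CO2). CellTiter-Glo was then added, and after 10 min at room temperature, luminescence gave viability.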

Assay [4] in a line: Quantitative highthroughput screen to assess conditional lethalithy of NOMO1 cells grown in RPMI1640 with untreated serum (RPMI+s) (AID 1963876). Also: nearly all actives have a fitted effect of over 35% in size. Also: potency is read from the fitted curve at half-maximal effect.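 As to Viability: 100% = DMSO wells and 0% = empty wells without cells.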 An outline of the steps:
(§1)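 Each medium arm—HPLM with 10% dialyzed FBS, or RPMI1640 with 5 mM glucose and 10% untreated or dialyzed FBS—was screened against an 11-point, 3-fold compound titration for 48 h at 37 °C, with CellTiter-Glo luminescence as endpoint.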

Assay [5] is described as follows: Quantitative highthroughput screen to assess conditional lethalithy of SEM cells grown in RPMI1640 with dialyzed fetal bovine serum (RPMI+ds) (AID 1963884). Also: nearly all actives have a fitted effect of over 35% in size. Also: potency is read from the fitted curve at half-maximal effect.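 As to Viability: series mostly up to about 46 µM; 100% = DMSO control wells and 0% = empty wells without cells.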 An outline of the steps: as §1
A short description of assay [6]: Cellular viability qHTS for adrenocortical cancer (ACC) cell line SW-13 (AID 1963989). Also: nearly all actives have a fitted effect of over 65% in size. Also: potency is read from the fitted curve at half-maximal effect.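 As to activity (max response): cells grown in serum-free medium with ITS supplement; % is scaled to controls: 0 for no effect and ±100 for the full control effect.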 The following applies: SW-13 ACC cells viability, CellTiter-Glo, 48 h; activity (max response): hits give low values. An outline of the steps:
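Here, serum-free SW-13 cultures were dosed up to 46 uM. Following 48 h, ATP-dependent luminescence (CellTiter-Glo) reported viable cells, and logistic modeling produced IC50 values.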

Assay [7] in a line: Cellular viability qHTS for adrenocortical cancer (ACC) cell line NCI-H295R (AID 1963990). Also: nearly all actives have a fitted effect of over 60% in size. Also: potency is read from the fitted curve at half-maximal effect. An outline of the steps:
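Viability of NCI-H295R after 48 h of treatment (final up to 46 uM) measured through cellular ATP luminescence.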

Assay [8] can be described thus: Quantitative highthroughput screen to assess conditional lethalithy of NOMO1 cells grown in RPMI1640 with dialyzed fetal bovine serum (RPMI+ds) (AID 1963877). Also: nearly all actives have a fitted effect of over 30% in size. Also: potency is read from the fitted curve at half-maximal effect.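 As to Viability: series mostly up to about 46 µM; 100% = DMSO control wells and 0% = empty wells.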 An outline of the steps: as §1
A short description of assay [9]: Quantitative highthroughput screen to assess conditional lethalithy of P12 Ichikawa cells grown in Human Plasma-Like Medium with dialyzed fetal bovine serum (HPLM+ds) (AID 1963879). Also: nearly all actives have a fitted effect of over 35% in size. Also: potency is read from the fitted curve at half-maximal effect. As to Viability: series mostly up to about 46 µM. To be noted: Potency: viability. An outline of the steps:
as §1

The nature of assay [10]: Quantitative highthroughput screen to assess conditional lethalithy of P12 Ichikawa cells grown in RPMI1640 with dialyzed fetal bovine serum (RPMI+ds) (AID 1963880). Also: nearly all actives have a fitted effect of over 35% in size. Also: potency is read from the fitted curve at half-maximal effect.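 As to Viability: 100% = DMSO wells and 0% = empty wells on each plate.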 The following applies: Potency: P12-Ichikawa viability. An outline of the steps: as §1
Assay [11] in a line: Quantitative highthroughput screen to assess conditional lethalithy of P12 Ichikawa cells grown in RPMI1640 with untreated serum (RPMI+s) (AID 1963881). Also: nearly all actives have a fitted effect of over 35% in size. Also: potency is read from the fitted curve at half-maximal effect.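 As to Viability: series mostly up to about 46 µM; 100% = DMSO wells and 0% = empty wells without cells.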 The following applies: Potency: viability. An outline of the steps:
as §1

The nature of assay [12]: Quantitative highthroughput screen to assess conditional lethalithy of SEM cells grown in Human Plasma-Like Medium with dialyzed fetal bovine serum (HPLM+ds) (AID 1963882). Also: nearly all actives have a fitted effect of over 35% in size. Also: potency is read from the fitted curve at half-maximal effect. As to Viability: series mostly up to about 46 µM. An outline of the steps: as §1
A short description of assay [13]: Quantitative highthroughput screen to assess conditional lethalithy of SEM cells grown in RPMI1640 with unreated serum (RPMI+s) (AID 1963883). Also: nearly all actives have a fitted effect of over 35% in size. Also: potency is read from the fitted curve at half-maximal effect.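 As to Viability: 100% = DMSO wells and 0% = empty wells without cells.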 An outline of the steps: as §1
Assay [14] is described as follows: Quantitative highthroughput screen to assess conditional lethalithy of NOMO1 cells grown in Human Plasma-Like Medium with dialyzed fetal bovine serum (HPLM+ds) (AID 1963878). Also: nearly all actives have a fitted effect of over 35% in size. Also: potency is read from the fitted curve at half-maximal effect.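 As to Viability: 100% = DMSO wells and 0% = empty wells on each plate.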 An outline of the steps:
as §1

Chain of Cytochrome P450 3A7 (Homo sapiens) (P24462 whole entry, looked up): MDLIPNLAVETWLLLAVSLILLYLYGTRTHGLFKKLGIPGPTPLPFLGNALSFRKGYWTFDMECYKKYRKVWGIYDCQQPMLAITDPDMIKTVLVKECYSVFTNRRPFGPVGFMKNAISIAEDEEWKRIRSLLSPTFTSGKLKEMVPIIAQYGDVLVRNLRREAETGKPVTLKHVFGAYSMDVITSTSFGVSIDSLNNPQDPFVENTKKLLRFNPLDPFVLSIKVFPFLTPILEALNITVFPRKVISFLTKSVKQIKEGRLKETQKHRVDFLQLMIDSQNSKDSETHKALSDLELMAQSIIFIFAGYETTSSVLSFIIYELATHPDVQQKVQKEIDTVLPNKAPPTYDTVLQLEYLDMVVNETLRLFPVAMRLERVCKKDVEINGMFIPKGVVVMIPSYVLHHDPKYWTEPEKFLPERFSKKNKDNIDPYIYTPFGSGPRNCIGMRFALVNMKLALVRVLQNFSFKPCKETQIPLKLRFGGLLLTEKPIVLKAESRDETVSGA

Turning to `CNc1nc(Nc2cnn([C@H]3CCN(C4COC4)C[C@@H]3F)c2Cl)ncc1C(F)(F)F`, the Potency result in assay [1] and in assay [7] was “inactive” in each case. Further, the Potency in [2] is 1300 nM (active); in assay [3] it was 1860 nM (active); in [4], 1660 nM (active); in assay [5], 2340 nM (active). The activity (max response) in [6] was -2.31%.
As for `NC(=O)c1cccnc1`, the Potency entry in assay [1], in [2], in assay [3], in [4], in assay [8] and in assay [9] was “inactive” throughout. Further, the Potency result in assay [10], in assay [11] and in assay [7] was “inactive” each time. Further, in [12], the Potency is 16600 nM (active). Besides, the activity (max response) in assay [6] is -8.19% and 2.22%.
As for `NC(=O)c1cnccn1`, the Potency result in assay [1], in assay [2], in assay [3], in assay [4], in assay [8] and in assay [9] was “inactive” throughout. In addition, the Potency result in assay [10], in assay [11], in [12], in [13], in assay [5] and in assay [7] was “inactive” each time. Besides, in assay [6], the activity (max response) was 14.3% and 8.02%.
As to `CO[C@@H]1COCC[C@@H]1N[C@@H]1CC[C@@](C(=O)N2CCc3ncc(C(F)(F)F)cc3C2)(C(C)C)C1`, the Potency entry in [1], in assay [2], in assay [3], in assay [4], in [8] and in assay [7] was “inactive” in each case. In [6], the activity (max response) was -5.19%.
In the case of `CN(C)c1nc(Cc2ccc(NC(=O)c3ccc(C(F)(F)F)cc3)cc2)nc(N(C)C)c1CC(=O)O`, the Potency entry in assay [1], in assay [2], in assay [3], in assay [4], in [14] and in assay [9] was “inactive” each time. For the same compound, the Potency entry in assay [10], in assay [11], in [12], in assay [13] and in assay [5] was “inactive” throughout.
With `COc1cc2c(cc1OC)CN(CCc1ccc(NC(=O)c3cc(OC)c(OC)cc3NC(=O)c3cnc4ccccc4c3)cc1)CC2`, the Potency entry in [1], in [2], in [3], in assay [4], in [8] and in [14] was “inactive” each time. The Potency entry in assay [7] was “inactive”.
With `COc1c(OCCCN2CCOCC2)ccc2c3n(c(=NC(=O)c4cnc(N)nc4)nc12)CCN3`, the Potency entry in assay [1] was “inactive”. Moreover, the Potency in [2] was 47.3 nM (active) and 53.9 nM (active); in assay [3], 37.6 nM (active) and 241 nM (active); in assay [9] it was 182 nM (active); in [13], 2040 nM (active); in assay [7], 237 nM (active).
Take `CC(C)NCC(O)COc1ccc(CCOCC2CC2)cc1` (stereo unspecified): the Potency entry in assay [1], in assay [2], in [3], in assay [9], in assay [10] and in [11] was “inactive” in each case. The Potency result in assay [12], in assay [5] and in assay [7] was “inactive” in each case. Moreover, in [14], the Potency was 16600 nM (active). Also, the activity (max response) in assay [6] was -8.57%.
For the compound `COc1cnc(NS(=O)(=O)c2ccc(N)cc2)nc1`, the Potency result in assay [1], in assay [3] and in [12] was “inactive” in each case. Besides, the Potency in [2] is 1.2 nM (active). Further, the activity (max response) in [6] was 10.3%.
With `O=c1[nH]cnc2[nH]ncc12`, the Potency result in assay [1], in assay [2], in assay [3], in [8], in [10] and in assay [11] was “inactive” throughout. Further, the Potency result in [13] and in [7] was “inactive” each time. Besides, the activity (max response) in [6] is 1.44% and -3.08%.
In the case of `COc1ncnc(NS(=O)(=O)c2ccc(N)cc2)c1OC`, the Potency result in assay [1], in [2], in assay [3] and in [7] was “inactive” in each case. The Potency in assay [8] was 7430 nM (active); in assay [14] it was 2350 nM (active); in assay [9], 1180 nM (active); in assay [10], 1180 nM (active); in assay [11] it was 1660 nM (active); in assay [13] it was 935 nM (active). Also, in assay [6], the activity (max response) is -3.79% and 4.29%.
Turning to `CCC1(C)CC(=O)NC1=O` (stereo unspecified), the Potency entry in assay [1], in [2], in assay [3], in [8], in [14] and in assay [9] was “inactive” in each case. In addition, the Potency entry in assay [10], in assay [11], in assay [12], in assay [13], in assay [5] and in assay [7] was “inactive” each time. For the same compound, the activity (max response) in assay [6] is 14.5% and 4.04%.
`COC(=O)Nc1nc2ccc(S(=O)c3ccccc3)cc2[nH]1` (stereo unspecified): the Potency entry in assay [1] and in [10] was “inactive” in each case. The Potency in [2] was 16.6 µM (active) and 841 nM (active); in assay [3] it was 14.8 µM (active) and 668 nM (active); in assay [9], 7430 nM (active); in [6], 8.91 µM (active) and 259 nM (active); in assay [7], 4.47 µM (active) and 259 nM (active).
Turning to `Cc1nc2ccc(CN(C)c3ccc(C(=O)N[C@@H](CCC(=O)O)C(=O)O)s3)cc2c(=O)[nH]1`, the Potency result in assay [1], in [13] and in assay [7] was “inactive” in each case. In addition, the Potency in [2] was 6.6 nM (active); in [3], 7.4 nM (active).
Take `COC(=O)Nc1nc2ccc(Sc3ccccc3)cc2[nH]1`: the Potency result in [1] was “inactive”. In addition, the Potency in [2] is 372 nM (active); in assay [3] it was 417 nM (active); in assay [13] it was 2350 nM (active); in [5] it was 2960 nM (active); in [6], 184 nM (active) and 316 nM (active); in assay [7], 130 nM (active) and 316 nM (active).
Consider `O=C1NC(O)CCN1[C@@H]1O[C@H](CO)[C@H](O)[C@H]1O` (stereo partly specified), for which the Potency result in assay [1], in assay [2], in [3], in assay [9], in assay [10] and in assay [11] was “inactive” in each case. In addition, the Potency result in assay [12], in assay [13], in [5] and in assay [7] was “inactive” each time. For the same compound, the Potency in assay [14] was 20900 nM (active). Moreover, the activity (max response) in assay [6] is -1.6%.
For `CCCOc1ccc2nc(NC(=O)OC)[nH]c2c1`, in assay [1], the Potency result is “inactive”. Further, the Potency in [2] was 263 nM (active); in assay [3] it was 184 nM (active) and 332 nM (active); in assay [9], 41.8 nM (active); in assay [11], 41.8 nM (active); in assay [13], 14.8 nM (active); in assay [5] it was 20.9 nM (active). For the same compound, the Potency in assay [6] was 251 nM (active); in assay [7], 355 nM (active).
